# A selection: hits, their analogues and other compounds. The true share with any hit is near 17%.
# ATXN2 expr inh: reduces ATXN2 reporter expression in HEK-293 cells; Potency, µM (top dose mostly 57 µM), inactives show at the highest dose activity change, negative = inhibition, usual class: inhibitors; AID 1745845; HEK-293 ATXN2-luciferase reporter, luminescence, 24 h; 360,000 tested, 0.72% active; further: on the % scale 0 is the no-effect control and ±100 the full control effect; nearly all actives have a fitted effect of over 55% in size
#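 qHTS (up to 57 uM final) was run with 24 h compound exposure of reporter cells at 37 °C. Each well was multiplexed: SteadyGlo luminescence measured ATXN2-luciferase expression after a fluorogenic Gly-Phe-AFC viability readout (25 uM final).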
# TGFb inhibitor: inhibitors of TGF-b signaling | HepG2 CAGA-GFP TGF-b/SMAD3 reporter, GFP fluorescence, 18 h; TGF-beta stimulated, 500 pg/mL final | Potency, µM (top dose mostly 46.1 µM), without a hit: at the highest dose activity, negative = inhibition, actives largely listed as inhibitors | 410,000 tested, 1.2% active; further: on the % scale 0 is the no-effect control and ±100 the full control effect; nearly all actives have a fitted effect of over 65% in size
#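 Smad-responsive CAGA-GFP expression was quantified in HEPG2 cells exposed to compounds and 500 pg/mL final TGF-beta for 18 h at 37 degrees C; unstimulated wells defined full inhibition.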
# TDP1 cell CPT: growth inhibition of DT40 Tdp1-/-;hTDP1 cells with camptothecin (screen for TDP1 inhibitors). chicken DT40 Tdp1-/-;hTDP1 cells + 20 nM CPT, ATP luminescence, 48 h. Potency, µM (doses to about 46.2 µM), for inactives: top-dose activity change, negative = growth inhibition, hits mostly inhibitors. 420,000 tested, 12% active. AID 686979; further: on the % scale 0 is the no-effect control and ±100 the full control effect; nearly all actives have a fitted effect of over 55% in size
#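 Cell growth measured by CellTiter-Glo luminescence after a minimum 48 h, 37 C compound exposure with 20 nM CPT in Tdp1-knockout DT40 cells stably expressing hTDP1, seeded 400/well; qHTS titration format.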
# DT40 TDP1 no CPT: qHTS for Inhibitors of human tyrosyl-DNA phosphodiesterase 1 (TDP1): qHTS in cells in absence of CPT | DT40 Tdp1-/- hTDP1 cells, no CPT, ATP luminescence, 48 h | Potency, µM (highest dose often 46.2 µM), for inactives: top-dose activity change, negative = growth inhibition, most hits filed as inhibitors | 420,000 tested, 15% active; further: on the % scale 0 is the no-effect control and ±100 the full control effect; nearly all actives have a fitted effect of over 55% in size
#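 Growth of hTDP1-complemented DT40 Tdp1-knockout cells is measured by ATP luminescence after at least 48 hr compound exposure at 37 °C, with DMSO substituting for the 20 nM CPT used in the parallel screen.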
# S2 tox: reduces viability in counter-screen for ATXN expression inhibitors; S2 cells (HEK-293 line with an ATXN2-luciferase reporter) viability, CellTiter-Fluor protease fluorescence, 24 h; Potency, µM (top dose mostly 56.7 µM), hits mostly cytotoxic; 400,000 tested, 0.49% active; further: nearly all actives have a fitted effect of over 40% in size
# HepG2 tox: HepG2 cytotoxicity, counter-screen for TGF-b inhibitors; HepG2 CAGA-GFP viability, ATP luminescence, 18 h; Potency, µM (doses to about 46.1 µM), inactives show at the top dose activity change, negative = cytotoxicity, hits mostly cytotoxic; 410,000 tested, 0.76% active
#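 CellTiter-Glo luminescence gave cytotoxicity after 18 hours at 37 degrees C. The cells were HepG2 CAGA-GFP in 1% FBS DMEM, stimulated with 500 pg/mL TGF-beta after compound addition. %Activity was normalised to no-cell wells (complete cell-killing) and DMSO (no toxicity), and curves were fitted and classified.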
# The depositor's hits bear a star; i = inactive; ? = inconclusive; . = not tested or not shown. The call rests on the fitted dose curve; in most records, active means well fitted curve in the direction sought with a large enough effect; inconclusive means small, poorly fitted or top-dose-only effect, or another doubt; inactive means no such curve, though single readings can be large; an effect the other way counts as inactive or inconclusive. Potency means the concentration at half of the fitted maximal effect.
SMILES,ATXN2 expr inh,TGFb inhibitor,TDP1 cell CPT,DT40 TDP1 no CPT,S2 tox,HepG2 tox
CCOC(=O)c1c(COc2ccccc2)oc2ccc(O)cc12,-6%,?,0%,-15%,i,-36%
C=CCn1c[n+](CC(=O)c2ccc(Br)s2)c2ccccc21,-24%,-4%,21µM*,12µM*,i,-19%
COCCN=C1Sc2nc3ccc(C)cc3cc2CN1Cc1cccs1,7%,0%,?,21µM*,.,1%
COc1ccccc1NC(=O)c1sc2nc(-c3ccco3)ccc2c1N,28%,4%,-16%,?,.,-3%
Cc1nc2cc(C(F)(F)F)ccc2n1C1CCN(CC(=O)NC(C)(C)C)CC1,-4%,-1%,18µM*,?,i,-13%
CCOC1(OCC)N=C(N)C2(C#N)C(c3ccc(NC(C)=O)cc3)C12C#N (stereo not given),5%,-8%,3%,0%,i,-77%
CC(C)N1CCc2c(sc(NC(=O)c3ccc(C(=O)c4ccccc4)cc3)c2C(N)=O)C1,?,?,?,23µM*,?,-43%
CC(C)c1ccc(CC(C)C2C3=C(CCCC3=O)OC3=C2C(=O)CCC3)cc1 (stereo not given),-14%,?,?,?,?,9%
O=C(CCl)N=c1sccn1Cc1cccc2ccccc12,0.03µM*,?,4.6µM*,2.6µM*,?,-111%
CCN(CC)S(=O)(=O)c1cccc(NC(=O)c2ccc(SC)cc2OC)c1,-28%,?,26µM*,7.3µM*,?,-37%
COc1ccc(NC(=O)C[C@H]2C(=O)N(c3ccc(Br)cc3)C[C@@H]2CSC)cc1,-7%,-9%,?,23µM*,i,-39%
Cc1ccc(C)c(C2NC(=O)c3ccccc3N2)c1 (stereo not given),.,-2%,0.73µM*,0.58µM*,i,-3%
CCc1nc2c(OCC(=O)c3ccc(F)cc3)cccn2c1N(C)C(=O)COc1ccccc1,-22%,3%,?,21µM*,i,-15%
CCOc1ccc(S(=O)(=O)c2c(C(=O)c3ccc(C)cc3)cnc3cc4c(cc23)OCCO4)cc1,-3%,3%,-28%,-26%,i,-6%
COc1ccc2oc(C(=O)N3CCN(C(c4ccccc4)c4ccccc4)CC3)c(C)c2c1,0%,-35%,?,18µM*,i,-7%
O=C(Nc1ccc(N2CCN(C(=O)c3ccccc3)CC2)cc1)c1cc2ccccc2o1,4%,3%,6.5µM*,5.2µM*,i,4%
COc1ccc(-c2ccc(OC)c([C@H]3[C@H]4C=CC[C@@H](C)[C@@H]4C(=O)N3Cc3ccccc3)c2)cc1C,8%,-4%,?,10µM*,i,10%
CCn1c(=O)n(CC(=O)Nc2cc(OC)c(OC)c(OC)c2)c(=O)c2ccccc21,3%,11%,-10%,-4%,i,-7%
CN1CCN(c2ccc(-c3cc(NC=O)c4ncc(-c5ccc(F)c(Cl)c5)n4c3)cc2)CC1,?,20µM*,12µM*,16µM*,.,-86%
O=C(N/N=C/c1ccncc1)c1cccc(NC(=O)c2ccc(Cl)cc2)c1,-6%,-10%,-6%,1%,i,-3%
COc1ccc(CN2CCN(S(=O)(=O)c3ccccc3)CC2)c(OC)c1OC,-17%,7%,-12%,?,i,1%
Cc1ccccc1N1CCN(CC(=O)Nc2nccs2)CC1,-23%,-11%,-21%,-1%,i,-2%
O=C1CC(c2ccncc2)c2cc3c(cc2N1)OCCO3 (stereo not given),2%,16%,5%,-3%,i,-2%
COc1ccc(-c2cccc(NS(=O)(=O)c3cc([N+](=O)[O-])c(C)c([N+](=O)[O-])c3)c2)nn1,-8%,?,?,-28%,i,-19%
CCCCC(=O)N(Cc1ccc(-c2ccccc2-c2nn[nH]n2)cc1)[C@@H](C(=O)O)C(C)C,.,.,-18%,-21%,.,.
SMILES,ATXN2 expr inh,TGFb inhibitor,TDP1 cell CPT,DT40 TDP1 no CPT,S2 tox,HepG2 tox
CC(C)(C)NC(=O)C(c1ccc(Cl)cc1)N(Cc1ccco1)C(=O)CCl (stereo not given),9%,-1%,4.6µM*,2.9µM*,i,-33%
Cc1oc(-c2ccccc2F)nc1Cn1c(SCc2cccc(C(F)(F)F)c2)nc2ccncc21,-32%,?,?,?,?,-65%
Nc1nc(NCc2ccccc2)nc(NCc2ccccc2)c1[N+](=O)[O-],6%,-6%,-4%,-15%,i,-4%
CSc1cccc(NC(=O)C2CCCN(S(=O)(=O)c3cccs3)C2)c1 (stereo not given),-6%,1%,?,18µM*,i,-9%
CCOC(=O)[C@]12CCC=C1N(CCC1=CCCCC1)C(=O)[C@H](CC(=O)NCc1cccs1)C2,7%,.,?,?,i,.
Cc1ccccc1CSc1cn(CC(=O)N2CCCC2)c2ccccc12,.,0%,?,?,.,-28%
O=c1cc(N/N=C/c2ccccc2)[nH]c(=O)[nH]1,?,9%,4.1µM*,4.6µM*,?,4%
COc1cccc(N2[C@@H](CC(=O)O)c3ccc(/C=C/C(=O)O)cc3S2(=O)=O)c1,3%,-3%,-27%,-27%,i,0%
CCc1cccc(NC(=O)CN2C(=O)COc3ccc(S(=O)(=O)Nc4ccccc4)cc32)c1,-10%,?,?,23µM*,?,-49%
CCOC(=O)N1CCc2c(sc3c2c(=O)n(-c2ccc(Cl)cc2)c(=O)n3CC(=O)c2ccc(F)cc2)C1,.,0%,?,21µM*,.,-2%
Cc1sc2ccccc2[n+]1CC(=O)c1ccc(F)cc1,.,1%,0%,-3%,.,33%
COc1ccc(-c2nc(CN3CCC(C(=O)NCCc4ccccc4)CC3)c(C)o2)cc1OC,2%,-29%,-29%,?,i,-25%
O=C1CCCN1c1ccc(S(=O)(=O)Nc2ccc3c(c2)OCCO3)cc1,-18%,-26%,3.3µM*,2.9µM*,i,0%
CCN1CCN(Cc2c(O)ccc3c2O/C(=C\C=C\c2ccccc2)C3=O)CC1,?,1%,26µM*,12µM*,i,-18%
COc1ccc(CC(=O)NCCc2csc(-c3cccc(C)c3)n2)cc1,.,-24%,?,?,.,-24%
CC[n+]1c(-c2ccc(C)cc2)csc1Nc1c(C)n(C)n(-c2ccccc2)c1=O,-8%,-19%,15µM*,12µM*,?,0%

# Screening data from PubChem BioAssay.
